Test results: PubChem BioAssay (NCI)
Where “and” joins values, the source holds several entries; their conditions need not be identical. Equal entries are not always repeated. Compounds without any hit were thinned out: in the full panel of roughly 83,000, 20% have a hit.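 Growth was measured after 48 h exposure to one concentration of compound in 96-well plates. Values under 10 count as active.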 Calls of active or inactive are those of the source.

These compounds were tested on UACC-62 melanoma (assay: NCI-60 one-dose screen, 48 h (100 = growth as untreated, 0 = no growth, -100 = all killed)). Conditions: 10 µM.
Procedure: Growth inhibition of the UACC-62 human tumor cell line is measured as a screen for anti-cancer activity. Cells are grown in 96 well plates and exposed to the test compound for 48 hours. Compounds are tested at a single concentration, which is 10^-5 M for most compounds. The reported endpoint is percent growth (GI% or GIPRCNT), where numbers from 0 - 100% represent growth inhibition, and numbers from -100% - 0 represent cell death. For example, a value of 40 represents 60% growth inhibition. A value of 0 means no net growth occurred over the course of the experiment. A value of -40 indicates 40% of cells at the beginning of the experiment died by the end of the experiment. A value of -100 means all cells are dead at the end of the experiment.
NCI-60 Human Tumor Cell Lines Screen was performed using the standard one-dose NCI protocol, which is described in more detail at https://dtp.cancer.gov/discovery_development/nci-60/default.htm.
Compounds with GIPRCNT values below 10 were considered active. Activity score was based on GIPRCNT using the following formula: […]
Score is 0 for GIPRCNT values of 100 or above, 50 for GIPRCNT values of 0, and 100 for GIPRCNT values of -100.

| SMILES | growth |
| --- | --- |
| C=C1C(=O)OC2CC1C(OC(C)=O)C/C(C)=C/CC/C(C)=C\CCC2(C)O (stereo not given) | 44.5% (inactive) |
| CC1=CC(=C(c2ccc(N)cc2)c2ccc(N)cc2)C=CC1=N | -20.2% (active) and 22.6% (inactive) |
| C#CCN(Cc1ccc2nc(N)[nH]c(=O)c2c1)c1ccc(C(=O)NC(CCC(=O)O)C(=O)O)cc1 (stereo not given) | 81.6% (inactive) |
| O=[N+]([O-])c1cc[n+]([O-])cc1 | 91.1% (inactive) |
| Cc1ccc(Sc2ccccc2N)cc1 | 90.2% (inactive) |
| COc1ccc(C(=O)C(CN(C)C)CN(C)C)cc1 | 73.4% (inactive) |
| CN(C)CCOC1(Cc2ccc(Cl)cc2Cl)CCC(C(C)(C)C)CC1 (stereo not given) | -26% (active) and -56.2% (active) |
| Cc1cc(N(CCOS(C)(=O)=O)CCOS(C)(=O)=O)ccc1C=Nc1ccc(-c2nc(Cc3ccccc3)sc2C)cc1 | 37.8% (inactive) |

Same assay, conditions: 100 µM

| SMILES | growth |
| --- | --- |
| C=C1C(=O)OC2CC1C(OC(C)=O)C/C(C)=C/CC/C(C)=C\CCC2(C)O (stereo not given) | -94.6% (active) |
| COc1cc([C@@H]2c3cc4c(cc3[C@@H](Nc3ccc(NC(=O)c5cc([N+](=O)[O-])cn5C)cc3)[C@H]3COC(=O)[C@H]23)OCO4)cc(OC)c1O | -35.1% (active) |
